# Reference: the supplement of paper PMC8728848
# The full list was thinned out, with the strongest signals kept by preference.
# B1: Epa21 (Candida glabrata) (protein)
# chain: MGSSHHHHHHSSGLVPRGSHMASTPNIESHPQGCSPVDTSGIKPGLKMDLYRFPITPPGTGCWSWDWLTVTPDFPRSGYWKWPKIAEVDGVVGPLHLDSGHPTCDPLTSVLPHGFNYLQSITTTNFTMVLHGYFVPKQSGKYTFEFKADDALLLNLGAGNAFSCCDYNNSQYNQGEYLAYAIWSKNNQTATLYLEKGIYYPIRVFYHNRCCGAYMDVVYYFNDSPIPNRDFSGLLFSIPDSDSCDANI
# What was measured:
# Experiment in all cases: glycan array binding signal (z-score within array); higher = stronger binding
# Conditions in all cases: glycan notation: IUPAC condensed, linker removed
# [1] = molecular target: Fuc(a1-2)Gal(b1-4)Fuc(a1-3)]GlcNAc(b1-2)Man(a1-3)[Fuc(a1-2)Gal(b1-4)[Fuc(a1-3)]GlcNAc(b1-2)Man(a1-6)]Man(b1-4)GlcNAc(b1-4)GlcNAc
# Method in brief: (§1)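 Glycan array data came from 3228 arrays in the Consortium for Functional Glycomics database, and only arrays with an available protein sequence were kept. Glycan names were put into IUPAC-condensed notation, and columns mapping to the same glycan were averaged. The binding signal is a within-array Z-score, averaged across arrays of one protein sequence run at different concentrations or buffers and across linkers. A negative Z-score can be read as non-binding.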
# [2] = molecular target: Fuc(a1-2)Gal(b1-4)GlcNAc(b1-3)[Fuc(a1-2)Gal(b1-4)GlcNAc(b1-6)]GalNAc
# Method in brief: as §1
# [3] = molecular target: Fuc(a1-2)Gal6S(b1-3)GlcNAc6S
# Method in brief: as §1
# [4] = molecular target: Fuc(a1-2)[Gal(a1-3)]Gal(b1-3)GlcNAc(b1-2)Man(a1-3)[Fuc(a1-2)[Gal(a1-3)]Gal(b1-3)GlcNAc(b1-2)Man(a1-6)]Man(b1-4)GlcNAc(b1-4)GlcNAc
# Method in brief: as §1
# [5] = molecular target: Fuc(a1-2)[Gal(a1-3)]Gal(b1-4)GlcNAc(b1-6)GalNAc
# Method in brief: as §1
# [6] = molecular target: Fuc(a1-2)[GalNAc(a1-3)]Gal(b1-4)GlcNAc(b1-6)GalNAc
# Method in brief: as §1
# [7] = molecular target: Fuc(a1-2)[GalNAc(a1-3)]Gal(b1-4)[Fuc(a1-3)]GlcNAc
# Method in brief: as §1
# [8] = molecular target: Fuc(a1-3)[Gal(b1-4)]GlcNAc(b1-2)Man
# Method in brief: as §1
# [9] = molecular target: Fuc(a1-3)[Gal(b1-4)]GlcNAc(b1-3)Gal(b1-4)[Fuc(a1-3)]GlcNAc
# Method in brief: as §1
# Fuc(b1-3)GlcNAc = molecular target: Fuc(b1-3)GlcNAc
# Method in brief: as §1
# Gal(a1-3)Gal(b1-4)Glc = molecular target: Gal(a1-3)Gal(b1-4)Glc
# Method in brief: as §1
# [10] = molecular target: Gal(a1-3)Gal(b1-4)GlcNAc(b1-3)GalNAc
# Method in brief: as §1
# Gal(a1-3)GalNAc = molecular target: Gal(a1-3)GalNAc
# Method in brief: as §1
# Gal(a1-4)GlcNAc = molecular target: Gal(a1-4)GlcNAc
# Method in brief: as §1
# [11] = molecular target: Gal(b1-3)GlcNAc(b1-3)Gal(b1-4)GlcNAc
# Method in brief: as §1
# [12] = molecular target: Gal(b1-3)GlcNAc(b1-3)Gal(b1-4)[Fuc(a1-3)]GlcNAc(b1-6)[Gal(b1-3)GlcNAc(b1-3)]Gal(b1-4)Glc
# Method in brief: as §1
# [13] = molecular target: Gal(b1-3)GlcNAc(b1-3)GalNAc
# Method in brief: as §1
# [14] = molecular target: Gal(b1-4)GlcNAc(b1-2)Man(a1-3)[Gal(b1-4)GlcNAc(b1-2)Man(a1-6)][GlcNAc(b1-4)]Man(b1-4)GlcNAc(b1-4)[Fuc(a1-6)]GlcNAc
# Method in brief: as §1
# [15] = molecular target: Gal(b1-4)GlcNAc(b1-3)Gal(b1-4)GlcNAc(b1-3)Gal(b1-4)GlcNAc(b1-2)Man(a1-3)[Gal(b1-4)GlcNAc(b1-3)Gal(b1-4)GlcNAc(b1-3)Gal(b1-4)GlcNAc(b1-2)Man(a1-6)]Man(b1-4)GlcNAc(b1-4)GlcNAc
# Method in brief: as §1
# [16] = molecular target: Gal(b1-4)GlcNAc(b1-3)Gal(b1-4)GlcNAc(b1-3)[Gal(b1-4)GlcNAc(b1-3)Gal(b1-4)GlcNAc(b1-6)]GalNAc
# Method in brief: as §1
# [17] = molecular target: Gal(b1-4)GlcNAc(b1-3)Gal(b1-4)GlcNAc(b1-6)[Gal(b1-3)]GalNAc
# Method in brief: as §1
# [18] = molecular target: Gal(b1-4)GlcNAc(b1-3)Gal(b1-4)[Fuc(a1-3)]GlcNAc(b1-3)Gal(b1-4)[Fuc(a1-3)]GlcNAc
# Method in brief: as §1
# [19] = molecular target: Gal(b1-4)GlcNAc(b1-6)GalNAc
# Method in brief: as §1
# Gal6S(b1-4)Glc6S = molecular target: Gal6S(b1-4)Glc6S
# Method in brief: as §1
# Gal6S(b1-4)GlcNAc6S = molecular target: Gal6S(b1-4)GlcNAc6S
# Method in brief: as §1
# [20] = molecular target: GalNAc(b1-4)GlcNAc(b1-2)Man(a1-3)[GalNAc(b1-4)GlcNAc(b1-2)Man(a1-6)]Man(b1-4)GlcNAc(b1-4)GlcNAc
# Method in brief: as §1
# GlcA(b1-3)GlcNAc = molecular target: GlcA(b1-3)GlcNAc
# Method in brief: as §1
# [21] = molecular target: GlcNAc(a1-4)Gal(b1-4)GlcNAc
# Method in brief: as §1
# [22] = molecular target: GlcNAc(b1-2)Gal(b1-3)GalNAc
# Method in brief: as §1
# [23] = molecular target: GlcNAc(b1-6)Gal(b1-4)GlcNAc
# Method in brief: as §1
# [24] = molecular target: Man(a1-2)Man(a1-2)Man(a1-6)[Man(a1-3)]Man
# Method in brief: as §1
# [25] = molecular target: Man(a1-3)[Man(a1-6)]Man(a1-6)[Man(a1-3)]Man
# Method in brief: as §1
# [26] = molecular target: Neu5Ac(a2-3)Gal(b1-3)GlcNAc(b1-3)Gal(b1-3)GlcNAc
# Method in brief: as §1
# [27] = molecular target: Neu5Ac(a2-3)Gal(b1-3)GlcNAc(b1-3)Gal(b1-4)GlcNAc
# Method in brief: as §1
# [28] = molecular target: Neu5Ac(a2-3)Gal(b1-3)[Neu5Ac(a2-6)]GlcNAc(b1-3)[Fuc(a1-3)[Gal(b1-4)]GlcNAc(b1-6)]Gal(b1-4)Glc
# Method in brief: as §1
# [29] = molecular target: Neu5Ac(a2-3)Gal(b1-4)GlcNAc(b1-2)Man
# Method in brief: as §1
# [30] = molecular target: Neu5Ac(a2-3)Gal(b1-4)GlcNAc(b1-3)Gal(b1-4)GlcNAc(b1-3)GalNAc
# Method in brief: as §1
# [31] = molecular target: Neu5Ac(a2-3)Gal(b1-4)GlcNAc(b1-3)[Neu5Ac(a2-3)Gal(b1-4)GlcNAc(b1-6)]GalNAc
# Method in brief: as §1
# [32] = molecular target: Neu5Ac(a2-3)Gal(b1-4)[Fuc(a1-3)]GlcNAc(b1-3)GalNAc
# Method in brief: as §1
# [33] = molecular target: Neu5Ac(a2-6)Gal(b1-4)GlcNAc(b1-2)Man
# Method in brief: as §1
# [34] = molecular target: Neu5Ac(a2-6)Gal(b1-4)GlcNAc(b1-2)Man(a1-3)[Gal(b1-4)GlcNAc(b1-2)Man(a1-6)]Man(b1-4)GlcNAc(b1-4)GlcNAc
# Method in brief: as §1
# [35] = molecular target: Neu5Ac(a2-6)Gal(b1-4)GlcNAc(b1-3)Gal(b1-4)GlcNAc
# Method in brief: as §1
# [36] = molecular target: Neu5Ac(a2-6)Gal(b1-4)GlcNAc(b1-3)Gal(b1-4)GlcNAc(b1-2)Man(a1-3)[Neu5Ac(a2-6)Gal(b1-4)GlcNAc(b1-3)Gal(b1-4)GlcNAc(b1-2)Man(a1-6)]GalNAc
# Method in brief: as §1
# [37] = molecular target: Neu5Ac(a2-6)Gal(b1-4)GlcNAc(b1-3)Gal(b1-4)GlcNAc(b1-3)Gal(b1-4)GlcNAc(b1-2)Man(a1-3)[Neu5Ac(a2-6)Gal(b1-4)GlcNAc(b1-3)Gal(b1-4)GlcNAc(b1-3)Gal(b1-4)GlcNAc(b1-2)Man(a1-6)]GalNAc
# Method in brief: as §1
# [38] = molecular target: Neu5Ac(a2-6)Gal(b1-4)GlcNAc(b1-3)Gal(b1-4)[Fuc(a1-3)]GlcNAc(b1-3)Gal(b1-4)[Fuc(a1-3)]GlcNAc
# Method in brief: as §1
# [39] = molecular target: Neu5Ac9Ac(a2-3)Gal(b1-3)GlcNAc
# Method in brief: as §1
binder,measurement,setting,value
B1,glycan array binding signal (z-score),[1],2.49
same,glycan array binding signal (z-score),[2],-0.296
same,glycan array binding signal (z-score),[3],4.29
same,glycan array binding signal (z-score),[4],-0.507
same,glycan array binding signal (z-score),[5],-0.214
same,glycan array binding signal (z-score),[6],-0.634
same,glycan array binding signal (z-score),[7],-0.093
same,glycan array binding signal (z-score),[8],-0.558
same,glycan array binding signal (z-score),[9],0.064
same,glycan array binding signal (z-score),Fuc(b1-3)GlcNAc,-1.01
same,glycan array binding signal (z-score),Gal(a1-3)Gal(b1-4)Glc,-0.176
same,glycan array binding signal (z-score),[10],1.03
same,glycan array binding signal (z-score),Gal(a1-3)GalNAc,-0.135
same,glycan array binding signal (z-score),Gal(a1-4)GlcNAc,4.26
same,glycan array binding signal (z-score),[11],-0.56
same,glycan array binding signal (z-score),[12],-0.438
same,glycan array binding signal (z-score),[13],-0.317
same,glycan array binding signal (z-score),[14],-0.687
same,glycan array binding signal (z-score),[15],2.55
same,glycan array binding signal (z-score),[16],1.89
same,glycan array binding signal (z-score),[17],2.73
same,glycan array binding signal (z-score),[18],-0.493
same,glycan array binding signal (z-score),[19],-0.047
same,glycan array binding signal (z-score),Gal6S(b1-4)Glc6S,2.89
same,glycan array binding signal (z-score),Gal6S(b1-4)GlcNAc6S,3.19
same,glycan array binding signal (z-score),[20],0.288
same,glycan array binding signal (z-score),GlcA(b1-3)GlcNAc,0.14
same,glycan array binding signal (z-score),[21],-0.35
same,glycan array binding signal (z-score),[22],-0.466
same,glycan array binding signal (z-score),[23],0.013
same,glycan array binding signal (z-score),[24],-0.531
same,glycan array binding signal (z-score),[25],-0.026
same,glycan array binding signal (z-score),[26],-0.487
same,glycan array binding signal (z-score),[27],-0.39
same,glycan array binding signal (z-score),[28],-0.237
same,glycan array binding signal (z-score),[29],2.68
same,glycan array binding signal (z-score),[30],3.03
same,glycan array binding signal (z-score),[31],0.888
same,glycan array binding signal (z-score),[32],1.87
same,glycan array binding signal (z-score),[33],-0.212
same,glycan array binding signal (z-score),[34],-0.438
same,glycan array binding signal (z-score),[35],-0.589
same,glycan array binding signal (z-score),[36],2.55
same,glycan array binding signal (z-score),[37],5.42
same,glycan array binding signal (z-score),[38],-0.189
same,glycan array binding signal (z-score),[39],-0.318
